{"source": "the antibiotic and cytotoxicity screens of Wong et al. (2023)", "note": "Among all 39,000 compounds or so, about 3,300 (8.5%) were called active. This is one part of a sample in which actives are shown more often than they occur.", "data": [{"system": "HepG2", "experiment": "cytotoxicity call (relative viability < 0.9)", "conditions": "10 µM", "values": [{"smiles": "C[C@@H]1CCCCO[C@H](CN(C)Cc2ccc(Cl)c(Cl)c2)[C@@H](C)CN([C@H](C)CO)C(=O)c2cc(NC(=O)Nc3ccccc3)ccc2O1", "cytotoxicity call": "inactive"}, {"smiles": "COc1ccc(NC(=O)Nc2ccc3c(c2)C(=O)N([C@@H](C)CO)C[C@H](C)[C@H](CN(C)CC2CCCCC2)OCCCC[C@H](C)O3)cc1", "cytotoxicity call": "active"}, {"smiles": "COC(=O)[C@@H]1[C@@H](c2ccc(OC)cc2)[C@H](C(=O)OC)S(=O)(=O)CS1(=O)=O", "cytotoxicity call": "active"}, {"smiles": "C[C@@H]1CN([C@@H](C)CO)C(=O)Cc2cc(NC(=O)Nc3ccccc3)ccc2O[C@@H]1CN(C)Cc1ccc(-c2ccccc2)cc1", "cytotoxicity call": "inactive"}, {"smiles": "COc1ccc(NC(=O)Nc2ccc3c(c2)CC(=O)N([C@H](C)CO)C[C@H](C)[C@@H](CN(C)Cc2ccc(-c4ccccc4)cc2)O3)cc1", "cytotoxicity call": "inactive"}, {"smiles": "COc1ccc(NC(=O)Nc2ccc3c(c2)C(=O)N([C@H](C)CO)C[C@H](C)[C@H](CN(C)S(=O)(=O)c2ccc(F)cc2)OCCCC[C@@H](C)O3)cc1", "cytotoxicity call": "inactive"}, {"smiles": "C[C@@H]1CCCCO[C@@H](CN(C)Cc2ccc(Cl)c(Cl)c2)[C@H](C)CN([C@H](C)CO)C(=O)c2cc(N(C)C)ccc2O1", "cytotoxicity call": "active"}, {"smiles": "CNC(=O)C[C@H]1CC[C@H]2[C@@H](COC[C@H](O)CN2C(=O)Nc2ccc3c(c2)OCO3)O1", "cytotoxicity call": "inactive"}, {"smiles": "COc1ccccc1CNC(=O)C[C@H]1C[C@H]2c3cc(NC(=O)c4ccc5c(c4)OCO5)ccc3O[C@H]2[C@@H](CO)O1", "cytotoxicity call": "inactive"}, {"smiles": "Cc1ccc(S(=O)(=O)N2C[C@H](O)COC[C@H]3O[C@H](CC(=O)NCc4ccc(Cl)c(Cl)c4)CC[C@@H]32)cc1", "cytotoxicity call": "inactive"}, {"smiles": "CC(C)OC(=O)OCOP(=O)(CO[C@H](C)Cn1cnc2c(N)ncnc21)OCOC(=O)OC(C)C", "cytotoxicity call": "inactive"}, {"smiles": "O=C(C[C@@H]1CC[C@H]2[C@@H](COC[C@@H](O)CN2C(=O)c2cnccn2)O1)NCc1ccc(Oc2ccccc2)cc1", "cytotoxicity call": "inactive"}, {"smiles": "C[C@@H]1CN([C@H](C)CO)C(=O)Cc2cc(NC(=O)c3ccncc3)ccc2O[C@@H]1CN(C)C(=O)NC1CCCCC1", "cytotoxicity call": "inactive"}, {"smiles": "C[C@H](CO)N1C[C@H](C)[C@H](CN(C)C(=O)Nc2ccc(C(F)(F)F)cc2)Oc2ccc(NC(=O)CCCCCC(=O)Nc3ccccc3N)cc2C1=O", "cytotoxicity call": "active"}, {"smiles": "Cc1noc(C)c1NC(=O)N(C)C[C@@H]1OCCCC[C@@H](C)Oc2ccc(NC(=O)NC3CCCCC3)cc2C(=O)N([C@H](C)CO)C[C@@H]1C", "cytotoxicity call": "inactive"}, {"smiles": "C[C@@H]1CN([C@H](C)CO)C(=O)Cc2cc(NC(=O)Nc3ccc(F)cc3)ccc2O[C@H]1CN(C)Cc1ccc(Cl)c(Cl)c1", "cytotoxicity call": "inactive"}, {"smiles": "C[C@@H]1CN([C@@H](C)CO)C(=O)Cc2cc(NS(=O)(=O)c3ccc(Cl)cc3)ccc2O[C@H]1CN(C)Cc1ccc(C(F)(F)F)cc1", "cytotoxicity call": "inactive"}, {"smiles": "C[C@@H]1CN([C@H](C)CO)C(=O)c2cc(NC(=O)Cc3ccccc3)ccc2O[C@@H](C)CCCCO[C@@H]1CN(C)C(=O)Nc1cccc2ccccc12", "cytotoxicity call": "inactive"}, {"smiles": "CCCCc1nc(-c2ccc(OCCCN(CC)CC)cc2)cn1-c1ccc(Oc2ccc(Cl)cc2)cc1", "cytotoxicity call": "active"}, {"smiles": "C[C@H]1CN([C@@H](C)CO)C(=O)CCCn2cc(nn2)CO[C@H]1CN(C)Cc1ccc2c(c1)OCCN2C", "cytotoxicity call": "inactive"}, {"smiles": "C[C@@H]1CN([C@H](C)CO)C(=O)c2cccc(NS(=O)(=O)c3ccc(F)cc3)c2O[C@H]1CN(C)C(=O)Nc1cccc2ccccc12", "cytotoxicity call": "inactive"}, {"smiles": "C[C@H](CO)N1C[C@H](C)[C@@H](CN(C)Cc2ccc(-c3ccccc3)cc2)Oc2c(NC(=O)c3ccc(-c4nccs4)cc3)cccc2C1=O", "cytotoxicity call": "inactive"}, {"smiles": "C[C@H](CO)N1C[C@H](C)[C@H](CN(C)Cc2ccc(C(=O)Nc3ccccc3N)cc2)Oc2ccc(NC(=O)Nc3ccc(C(F)(F)F)cc3)cc2C1=O", "cytotoxicity call": "active"}, {"smiles": "CC(C)NC(=O)Nc1ccc2c(c1)CC(=O)N([C@@H](C)CO)C[C@@H](C)[C@H](CN(C)S(=O)(=O)c1ccc(F)cc1)O2", "cytotoxicity call": "inactive"}, {"smiles": "CO[C@H]1CN(C)C(=O)c2cc(NC(=O)Nc3ccccc3F)ccc2OC[C@@H](C)N(CCC(F)(F)F)C[C@@H]1C", "cytotoxicity call": "inactive"}, {"smiles": "C[C@@H]1CN([C@H](C)CO)C(=O)c2cc(NS(=O)(=O)c3ccc(Cl)cc3)ccc2O[C@@H](C)CCCCO[C@H]1CN(C)C(=O)Nc1ccccc1", "cytotoxicity call": "inactive"}, {"smiles": "C[C@H]1CN([C@@H](C)CO)C(=O)c2cc(NS(=O)(=O)c3ccc(F)cc3)ccc2O[C@@H]1CN(C)Cc1ccc(-c2ccccc2)cc1", "cytotoxicity call": "active"}, {"smiles": "CN(CCCCCCCCCCN(C)C(=O)Oc1cccc([N+](C)(C)C)c1)C(=O)Oc1cccc([N+](C)(C)C)c1", "cytotoxicity call": "inactive"}, {"smiles": "C[C@@H]1CCCCO[C@@H](CN(C)S(=O)(=O)c2ccc(F)cc2)[C@H](C)CN([C@H](C)CO)C(=O)c2cc(NC(=O)Cc3ccccc3)ccc2O1", "cytotoxicity call": "inactive"}, {"smiles": "Cc1noc(C)c1NC(=O)Nc1ccc2c(c1)CC(=O)N([C@H](C)CO)C[C@@H](C)[C@H](CN(C)S(C)(=O)=O)O2", "cytotoxicity call": "inactive"}, {"smiles": "O=C(CCCCC(=O)N/N=C/[C@H](O)[C@@H](O)[C@H](O)CO)NO", "cytotoxicity call": "inactive"}, {"smiles": "NC(=O)[C@H]1[C@@H]2C(=O)O[C@@H](c3ccccc3)[C@@H](c3ccccc3)N2[C@@H](c2ccccc2OCCO)[C@]12C(=O)Nc1ccc(C#CC3=CCCCC3)cc12", "cytotoxicity call": "active"}, {"smiles": "C[C@@H]1CCCCO[C@@H](CN(C)CC2CCCCC2)[C@@H](C)CN([C@H](C)CO)C(=O)c2cc(NC(=O)CCCN(C)C)ccc2O1", "cytotoxicity call": "inactive"}, {"smiles": "Cc1noc(C)c1S(=O)(=O)Nc1ccc2c(c1)CC(=O)N([C@H](C)CO)C[C@H](C)[C@H](CN(C)S(=O)(=O)c1ccccc1)O2", "cytotoxicity call": "inactive"}, {"smiles": "Cc1ccc(S(=O)(=O)Nc2ccc3c(c2)CC(=O)N([C@@H](C)CO)C[C@@H](C)[C@H](CN(C)Cc2ccc(Oc4ccccc4)cc2)O3)cc1", "cytotoxicity call": "inactive"}, {"smiles": "C[C@@H]1CCCCO[C@@H](CN(C)C(=O)Nc2ccc(C(F)(F)F)cc2)[C@H](C)CN([C@H](C)CO)C(=O)c2cc(NC(=O)Nc3ccc(F)cc3)ccc2O1", "cytotoxicity call": "active"}, {"smiles": "O=C1O[C@@H](c2ccccc2)[C@@H](c2ccccc2)N2[C@@H](c3ccccc3OCCO)[C@]3(C(=O)Nc4ccc(C#CC5=CCCCC5)cc43)[C@@H](C(=O)N3CCCCCCC3)[C@H]12", "cytotoxicity call": "active"}, {"smiles": "O=C(C[C@H]1CC[C@H]2[C@@H](COC[C@@H](O)CN2S(=O)(=O)c2ccc(F)cc2)O1)N[C@H]1CCN(Cc2ccccc2)C1", "cytotoxicity call": "inactive"}, {"smiles": "C[C@@H]1CN([C@@H](C)CO)C(=O)c2cc(NC(=O)Nc3ccc(C(F)(F)F)cc3)ccc2O[C@H]1CN(C)S(=O)(=O)c1ccc(F)cc1", "cytotoxicity call": "inactive"}, {"smiles": "CSc1scc(-c2cc(Cl)cc(Cl)c2)c1C#N", "cytotoxicity call": "inactive"}, {"smiles": "CCc1nc2ccc(C(=O)N3CCN(S(=O)(=O)CC)CC3)cn2c1N(C=O)Cc1ccc(OC)cc1", "cytotoxicity call": "inactive"}, {"smiles": "CC1=C(CCC(=O)O)c2cc3[nH]c(cc4nc(cc5[nH]c(cc1n2)c(C)c5C(C)O)C(C)=C4C(C)O)c(C)c3CCC(=O)O", "note": "(stereo not given)", "cytotoxicity call": "active"}, {"smiles": "C[C@H]1CN([C@@H](C)CO)C(=O)c2cc(Br)cnc2O[C@H]1CN(C)S(=O)(=O)c1ccccc1", "cytotoxicity call": "inactive"}, {"smiles": "COC(=O)C1=C(C)NC(C)=C(C(=O)OC)C1c1ccccc1[N+](=O)[O-]", "cytotoxicity call": "inactive"}, {"smiles": "CC[C@@H](O)C[C@H]1CC[C@H]([C@@H](C)C(=O)O[C@@H](C)C[C@H]2CC[C@H]([C@@H](C)C(=O)O[C@@H](C)C[C@H]3CC[C@H]([C@@H](C)C(=O)O[C@@H](C)C[C@H]4CC[C@H]([C@@H](C)C(=O)O)O4)O3)O2)O1", "cytotoxicity call": "active"}, {"smiles": "COc1ccccc1C#Cc1ccc2c(c1)O[C@@H](CN(C)Cc1cncnc1)[C@@H](C)CN([C@@H](C)CO)S2(=O)=O", "cytotoxicity call": "inactive"}, {"smiles": "O=c1nc[nH]c2ncccc12", "cytotoxicity call": "inactive"}, {"smiles": "C[C@@H]1CCCCO[C@@H](CN(C)CC2CCCCC2)[C@H](C)CN([C@H](C)CO)C(=O)c2cc(NC(=O)Cc3ccccc3)ccc2O1", "cytotoxicity call": "inactive"}, {"smiles": "COc1ccc(S(=O)(=O)N(C)C[C@@H]2Oc3ccc(NS(=O)(=O)c4ccc(C)cc4)cc3C(=O)N([C@H](C)CO)C[C@H]2C)cc1", "cytotoxicity call": "inactive"}, {"smiles": "COCC#Cc1ccc([C@@H]2[C@@H](CO)N3C(=O)CN(C(=O)C4CCOCC4)C[C@@H]23)cc1", "cytotoxicity call": "inactive"}]}]}
